Among the data in PubChem BioAssay (NCATS) are Potency and activity change, negative = inhibition values, retold here.

For experiment [1], the system named is Zika virus NS2B-NS3 protease (unlinked complex). In words: Primary screen GU Rhodamine qHTS for Zika virus inhibitors: Unlinked NS2B-NS3 protease assay (AID 1347159). Further: nearly all actives have a fitted effect of over 60% in size. The following applies: Recombinant ZIKV NS2B-NS3 protease, Rhodamine110 substrate fluorescence; series mostly up to 107 µM. The gist of the method: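 Noncovalent NS2B hydrophilic domain/NS3 protease complex (25 nM final) in 10 mM Tris-HCl pH 8.0, 0.01% Tween 20, preincubated 15 min with compounds (up to 114 microM), then 1.5 microM Rhodamine110 substrate. Fluorescence change over 15 min fitted to 4-parameter Hill.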

For experiment [2], the system named is Zika virus NS2B-NS3 protease (linked construct). In words: Primary screen NINDS Rhodamine qHTS for Zika virus inhibitors (AID 1347160). Further: nearly all actives have a fitted effect of over 55% in size. Conditions: purified NS2B-NS3 protease, Rhodamine110 substrate fluorescence; series mostly up to 57.1 µM. The gist of the method: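 Purified NS2B-NS3 protease with the NS2B hydrophilic domain joined by a flexible linker (25 nM) in 10 mM Tris-HCl pH 8.0, 0.01% Tween 20, preincubated 15 min at RT with compound; Rhodamine110 peptide substrate 1.5 µM; fluorescence change over 15 min; 4-parameter Hill fit.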
A general note: In qHTS, concentration-response curves come from the screen itself.

Inconclusive results are not listed. A number with no mark means an inactive call. Active and inactive are the calls of the source. The call rests on the fitted dose curve; in most records, active means well fitted inhibition curve with a large enough effect; inconclusive means small, poorly fitted or top-dose-only effect; inactive means no such curve, though single readings can be large or run the other way. Where a SMILES comes first, the peptide text is derived from it. [ ]: non-standard residue; d: D form.
On the % scale 0 is the no-effect control and ±100 the full control effect; potency means the concentration at half of the fitted maximal effect.

`CC1[C@@H](O)[C@@H](O)C2[C@]3(C)C(C[C@H]4OC(=O)[C@H](O)[C@]1(O)[C@@]24C)C(C)(O)C[C@H](O)[C@H]3O` (stereo partly specified): the Potency result in experiment [1] and in experiment [2] was “inactive” in each case.

Consider `C[C@@H]1O[C@@H](O[C@H]2[C@H](OC(=O)[C@]34CCC(C)(C)C[C@H]3C3=CCC5[C@@]6(C)C[C@H](O)[C@H](O[C@@H]7O[C@H](CO[C@@H]8OC[C@H](O)[C@H](O)[C@H]8O)[C@@H](O)[C@H](O)[C@H]7O)C(C)(C)C6CC[C@@]5(C)[C@]3(C)C[C@H]4O)OC[C@@H](O)[C@@H]2O)[C@H](O)[C@H](O[C@@H]2OC[C@](O)(CO)[C@H]2O)[C@H]1O[C@@H]1OC[C@H](O)[C@H](O[C@@H]2OC[C@@H](O)[C@H](O)[C@H]2O)[C@H]1O` (stereo partly specified), for which the activity change, negative = inhibition was 12.7% [at 19.1 µM] in experiment [1] and 22.5% [at 10.7 µM] in experiment [2].

On to `C=C(C)[C@@H]1CC[C@](C)(O)[C@@H](OC(=O)c2ccccc2)C1`, for which the Potency entry in experiment [1] and in experiment [2] was “inactive” each time.

As for `CC1=CC[C@]2(C(=O)O[C@@H]3O[C@H](CO[C@@H]4O[C@H](CO)[C@@H](O[C@@H]5O[C@@H](C)[C@H](O)[C@@H](O)[C@H]5O)[C@H](O)[C@H]4O)[C@@H](O)[C@H](O)[C@H]3O)CC[C@]3(C)C(CCC4[C@@]5(C)C[C@@H](O)[C@H](O)[C@@](C)(CO)C5CC[C@]43C)C2C1C` (stereo partly specified), the Potency result in experiment [1] and in experiment [2] was “inactive” throughout.

For the compound `N#Cc1ccc2[nH]c(O)c(-c3ccc(CN4CCOCC4)cn3)c2c1`, the Potency entry in experiment [1] and in experiment [2] was “inactive” in each case.

Turning to `CC(=O)N[C@H](Cc1ccc(O)cc1)C(=O)N[C@H](CCCN=C(N)N)C(=O)N[C@H](Cc1ccccc1)C(N)=O` (Ac-[dY]-[dR]-[dF]-NH2), the Potency result in experiment [1] and in experiment [2] was “inactive” in each case.

Consider `C=C1CC[C@H]2[C@@](C)(CCC[C@@]2(C)C(=O)O)[C@@H]1CCC(C)CCO` (stereo partly specified), for which the Potency entry in experiment [1] and in experiment [2] was “inactive” throughout.

For the compound `O=C1Nc2ccc(O)cc2O[C@H]1O[C@@H]1O[C@H](CO)[C@@H](O)[C@H](O)[C@H]1O`, the Potency result in experiment [1] and in experiment [2] was “inactive” each time.

With `CO[C@@H](Cc1ccc(OCCc2nc(-c3ccccc3)oc2C)c2ccsc12)C(=O)O`, the Potency is 17.8 µM (active) in experiment [1] and 12.6 µM (active) in experiment [2].

`CC(=O)O[C@@]1(C)C[C@@H](O)[C@]2(O)C=CO[C@@H](O[C@@H]3O[C@H](CO)[C@@H](O)[C@H](O)[C@H]3O)[C@@H]21`: the Potency result in experiment [1] and in experiment [2] was “inactive” in each case.

With `O=C1[C@H](O[C@@H]2O[C@H](CO)[C@@H](O)[C@H](O)[C@H]2O)Oc2ccccc2N1O`, the Potency result in experiment [1] and in experiment [2] was “inactive” throughout.

With `COc1c2c(c(C)c3c1C(=O)OC3)OC1(C)CC(O)C3(O)C(C)(C)OC(=O)CCC3(C)C1C2` (stereo unspecified), the Potency entry in experiment [1] and in experiment [2] was “inactive” in each case.

On to `OC[C@H]1O[C@@H](OCCc2ccc(O)cc2)[C@H](O)[C@@H](O)[C@@H]1O`, for which the Potency entry in experiment [1] and in experiment [2] was “inactive” each time.

As to `CC(C)CC(=O)O[C@@H]1OC=C(CO[C@@H]2O[C@H](CO[C@@H]3O[C@H](CO)[C@@H](O)[C@H](O)[C@H]3O)[C@@H](O)[C@H](O)[C@H]2O)[C@H]2C[C@H](O)[C@@H](CO)[C@@H]12`, the Potency entry in experiment [1] and in experiment [2] was “inactive” in each case.

For `CNc1nc(Nc2cnn([C@H]3CCN(C4COC4)C[C@@H]3F)c2Cl)ncc1C(F)(F)F`, the Potency result in experiment [1] and in experiment [2] was “inactive” each time.

Turning to `Cc1[nH]cnc1C1CCN(c2nc3cccc4c3n2CCC4=O)CC1`, the Potency entry in experiment [1] and in experiment [2] was “inactive” in each case.

Take `CC1CCC2(C(=O)OC3OC(COC4OC(CO)C(O)C(O)C4O)C(O)C(O)C3O)CCC3(C)C(=CCC4C5(C)CCC(O)C(C)(C(=O)O)C5CCC43C)C2C1(C)O` (stereo unspecified): the Potency result in experiment [1] and in experiment [2] was “inactive” each time.

In the case of `CCOC(=O)c1ccc(N(C)c2csc(-c3ccccc3)n2)cc1`, the Potency entry in experiment [1] and in experiment [2] was “inactive” throughout.

Take `CC1=C(C)C(=O)OC(C(C)(O)C2CCC3C4CC=C5CC(OC6OC(COC7OC(CO)C(O)C(O)C7O)C(O)C(O)C6O)CC(O)C5(C)C4CCC32C)C1` (stereo unspecified): the Potency result in experiment [1] and in experiment [2] was “inactive” in each case.

With `N[C@@H](CC(=O)N1CCn2c(nnc2C(F)(F)F)C1)Cc1[nH]nc2c(F)c(F)ccc12`, the Potency result in experiment [1] and in experiment [2] was “inactive” in each case.

Consider `C[C@H]1C[C@H]2[C@@H]3CCC4=CC(=O)C=C[C@]4(C)[C@@]3(F)[C@@H](O)C[C@]2(C)[C@@]1(O)C(=O)COP(=O)(O)O`, for which the Potency result in experiment [1] and in experiment [2] was “inactive” each time.

`CC(=O)OCC1=C[C@H](O)[C@@H]2C(C(=O)O)=CO[C@@H](O[C@@H]3O[C@H](CO)[C@@H](O)[C@H](O)[C@H]3O)[C@H]12`: the Potency entry in experiment [1] and in experiment [2] was “inactive” throughout.

With `COC(=O)[C@@]1(O)C=CC[C@@H]2[C@@]3(C)C[C@@H](c4ccoc4)OC(=O)[C@H]3CC[C@]21C`, the Potency entry in experiment [1] and in experiment [2] was “inactive” throughout.
